This is an account of results in the supplement of paper PMC6522484.

Assay [1] has as its system DLD1. Description: cell viability (CellTiter-Glo) relative to plate median (fraction of plate median); higher = more viable cells. The following applies: 5 µM; treatment time 24 h; reporter: 7TFP. The gist of the method:
(§1)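 For this screen, colorectal cancer cell lines carrying stable lentiviral TCF/Wnt firefly luciferase reporters, either 7TFP or TCF4/Wnt, were seeded into 384-well plates. A day's wait of 24 h preceded addition of library compounds at a final 5 µM, which stayed on the cells for 24 h. Firefly luciferase or CellTiterGlo luminescence, read on parallel plates, was normalised to the plate median per well, and the reported value is the mean of two independent replicates.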
(In general: Cellular ATP, detected with luciferase, serves as a proxy for viable cell number.)

The next assay deals with HCT116. The assay is described as above. The following applies: 5 µM; treatment time 24 h; reporter: TCF4/Wnt. In short, it runs like this: as §1
For assay [2], the system named is SW480. Described as above. The following applies: 5 µM; treatment time 24 h; reporter: 7TFP. In short, it runs like this: as §1
The test system of assay [3] is DLD1. Description: TCF/Wnt firefly luciferase reporter signal relative to plate median (fraction of plate median); higher = higher Wnt reporter signal. Particulars: 5 µM; treatment time 24 h; reporter: 7TFP. The gist of the method:
as §1
(In general: In a reporter assay the amount or activity of a reporter protein is the signal.)

For assay [4], the system named is SW480. The assay is described as above. Particulars: 5 µM; treatment time 24 h; reporter: 7TFP. The gist of the method: as §1

± gives the standard deviation of the averaged measurements.

With `CCCOc1ccc(C(=O)OCCN(CC)CC)cc1N`, the figures for the cell viability with DLD1 [1], with HCT116 and in the assay on SW480 [2] were 0.9545 ± 0.0064, 0.994 ± 0.051 and 0.95 ± 0.038, respectively. Also, the figures for the “TCF/Wnt firefly luciferase reporter signal” value in the assay on DLD1 [3] and in the assay on SW480 [4] were 0.97 ± 0.057 and 1.095 ± 0.0071, respectively.
In the case of `Oc1cccc2nc3c(O)cccc3nc12` [1,6-Phenazinediol], the cell viability in the assay on DLD1 [1] is 1.12 ± 0.014; with HCT116, 0.992 ± 0.069; in the assay with SW480 [2], 1.01. Also, the results for the “TCF/Wnt firefly luciferase reporter signal” value with DLD1 [3] and in the assay on SW480 [4] were 1.12 ± 0.042 and 1.12 ± 0.12, respectively.
`CN(C)[C@@H]1C(O)=C(C(=O)NCN2CCCC2)C(=O)[C@@]2(O)C(O)=C3C(=O)c4c(O)cccc4[C@@](C)(O)[C@H]3C[C@@H]12`: the cell viability was 1.08 ± 0.13 in the assay with DLD1 [1], 1.06 in the assay with HCT116 and 1.02 ± 0.014 in the assay with SW480 [2]. The “TCF/Wnt firefly luciferase reporter signal” value with DLD1 [3] turned out to be 0.858 ± 0.067; in the assay on SW480 [4], 1.04.
On the same counts, the results for `COc1cc2oc3cc(OC)c(OC)c(CC=C(C)C)c3c(=O)c2c(OC)c1CC=C(C)C` are 1.03 ± 0.028, 1.08 ± 0.13, 1.035 ± 0.0071, 1.23 ± 0.12 and 1.02 ± 0.06.
Regarding `NC[C@H]1O[C@H](O[C@H]2[C@H](O[C@@H]3O[C@H](CO)[C@@H](O)[C@H]3O)[C@@H](O)[C@H](N)C[C@@H]2N)[C@H](N)[C@@H](O)[C@@H]1O`, the cell viability with DLD1 [1] stood at 0.955 ± 0.018; in the assay on HCT116, 0.996 ± 0.0014; in the assay on SW480 [2], 0.962 ± 0.0014. Moreover, the “TCF/Wnt firefly luciferase reporter signal” value in the assay with DLD1 [3] is 1.04 ± 0.057; with SW480 [4], 0.994 ± 0.023.
On the same counts, the results for `CN1CCc2cccc3c2[C@H]1Cc1ccc(O)c(O)c1-3` are 0.957 ± 0.06, 1.04 ± 0.088, 0.992 ± 0.025, 1.1 ± 0.057 and 0.978 ± 0.088.
`NC(=O)c1ccc([N+](=O)[O-])cc1Cl`: the cell viability worked out at 1.02 ± 0.047 with DLD1 [1], 1.1 ± 0.057 in the assay on HCT116 and 1 ± 0.014 in the assay on SW480 [2]. In addition, the “TCF/Wnt firefly luciferase reporter signal” value with DLD1 [3] was 0.894 ± 0.19; in the assay with SW480 [4] it was 0.967 ± 0.075.
On the same counts, the results for `Clc1ccccc1C(c1ccccc1)(c1ccccc1)n1ccnc1` are 1.05 ± 0.089, 1 ± 0.11, 0.956 ± 0.0042, 0.938 ± 0.086 and 1.08 ± 0.014.
The like results for `CC1(C)CC[C@]2(C(=O)O)CC[C@]3(C)C(=CCC4[C@@]5(C)CC[C@@H](O)C(C)(C)C5CC[C@]43C)C2C1` (stereo not given in full) were, in that order, 0.967 ± 0.032, 1.11 ± 0.092, 1.08 ± 0.014, 0.955 ± 0.093 and 0.9805 ± 0.005.
The like results for `C=C(NC(=O)C(=C)NC(=O)c1csc(C2=N[C@@H]3c4csc(n4)[C@H]4NC(=O)c5csc(n5)[C@H]([C@](C)(O)[C@@H](C)O)NC(=O)[C@H]5CSC(=N5)/C(=C/C)NC(=O)[C@H]([C@@H](C)O)NC(=O)c5csc(n5)[C@]3(CC2)NC(=O)[C@H](C)NC(=O)C(=C)NC(=O)[C@H](C)NC(=O)[C@H]([C@@H](C)CC)N[C@@H]2C=Cc3c([C@H](C)O)cc(nc3[C@H]2O)C(=O)O[C@@H]4C)n1)C(N)=O` were, in that order, 0.927 ± 0.044, 1.05, 0.999 ± 0.044, 0.966 ± 0.18 and 1.05 ± 0.071.
Take `CC(=O)N[C@@H](C=O)[C@@H](O)[C@H](O)[C@H](O)CO`: the cell viability amounted to 1.04 ± 0.021 in the assay with DLD1 [1], 1.06 ± 0.014 with HCT116 and 0.945 ± 0.013 in the assay on SW480 [2]. The entries for the “TCF/Wnt firefly luciferase reporter signal” value in the assay on DLD1 [3] and in the assay with SW480 [4] were 1.18 ± 0.035 and 1.2 ± 0.057, respectively.
The like results for `CN(C)CCCO[C@@H]1[C@H]2OC(C)(C)O[C@H]2O[C@@H]1[C@H](O)CO` were, in that order, 1.04 ± 0.06, 0.9935 ± 0.0064, 0.96 ± 0.038, 0.998 ± 0.14 and 0.972 ± 0.029.
Take `Cc1cccc(C(=O)O)c1O`: the figures for the cell viability with DLD1 [1], in the assay on HCT116 and in the assay on SW480 [2] were 1.02 ± 0.039, 0.934 ± 0.078 and 0.96 ± 0.0099, respectively. For the same compound, the entries for the “TCF/Wnt firefly luciferase reporter signal” value with DLD1 [3] and in the assay with SW480 [4] were 0.869 ± 0.12 and 0.922 ± 0.059, respectively.
The like results for `CC1(C)O[C@@H]2C[C@H]3[C@@H]4CCC5=CC(=O)C=C[C@]5(C)[C@@]4(F)[C@@H](O)C[C@]3(C)[C@]2(C(=O)CO)O1` were, in that order, 0.955 ± 0.027, 0.965 ± 0.024, 1.03 ± 0.042, 1.09 ± 0.021 and 0.951 ± 0.051.
Take `C=C(C)[C@H]1COc2cc3oc(=O)ccc3cc2O1`: the figures for the cell viability with DLD1 [1], in the assay with HCT116 and in the assay with SW480 [2] were 1.1 ± 0.17, 0.968 ± 0.026 and 1.09 ± 0.057, respectively. The “TCF/Wnt firefly luciferase reporter signal” value was 1.06 ± 0.092 in the assay on DLD1 [3] and 1.1 ± 0.042 in the assay on SW480 [4].
Take `CC(=O)O[C@H]1C[C@@H](OC(C)=O)C(C)(C)C2CC(=O)[C@]3(C)C(CC[C@@]4(C)[C@H](c5ccoc5)OC(=O)[C@H]5O[C@]543)[C@]21C` (stereo not given in full): the cell viability was 0.983 ± 0.0099 with DLD1 [1], 0.998 ± 0.046 with HCT116 and 1.02 ± 0.076 with SW480 [2]. Moreover, the “TCF/Wnt firefly luciferase reporter signal” value is 1.06 ± 0.11 in the assay with DLD1 [3] and 1.03 ± 0.028 in the assay on SW480 [4].
On the same counts, the results for `Cc1ncc([N+](=O)[O-])n1CCO` are 1.08 ± 0.064, 1.06 ± 0.071, 1.02 ± 0.014, 1.06 ± 0.042 and 0.964 ± 0.11.
Consider `CCCCCNC(=N)N/N=C/c1c[nH]c2ccc(OC)cc12`, for which the cell viability amounted to 0.877 ± 0.1 in the assay on DLD1 [1], 0.964 ± 0.031 in the assay on HCT116 and 1.045 ± 0.0071 in the assay on SW480 [2]. The “TCF/Wnt firefly luciferase reporter signal” value with DLD1 [3] worked out at 1.1 ± 0.028; in the assay with SW480 [4], 1.045 ± 0.0071.
`O=C(CCCCCCCCCCCCC1CCCC1)Nc1ccc(S(=O)(=O)c2ccc(NC(=O)CCCCCCCCCCCCC3CCCC3)cc2)cc1`: the cell viability with DLD1 [1] was 1.02 ± 0.062; with HCT116, 1.04 ± 0.087; in the assay on SW480 [2], 1.03 ± 0.028. Moreover, the entries for the “TCF/Wnt firefly luciferase reporter signal” value with DLD1 [3] and in the assay on SW480 [4] were 1.01 ± 0.12 and 1 ± 0.036, respectively.
As to `OC1=Cc2c(O)cc(O)cc2OC1(O)c1ccc(O)c(O)c1` (stereo not given), the cell viability with DLD1 [1] was found to be 0.963 ± 0.053; in the assay on HCT116 it was 1.07 ± 0.17; in the assay with SW480 [2], 0.943 ± 0.044. Moreover, the “TCF/Wnt firefly luciferase reporter signal” value with DLD1 [3] turned out to be 0.923 ± 0.07; in the assay on SW480 [4] it was 0.9795 ± 0.0021.
The like results for `C[N+](C)(C)CCO.[Cl-]` were, in that order, 0.975 ± 0.0071, 1.01 ± 0.068, 0.929 ± 0.045, 1.03 ± 0.021 and 1.1 ± 0.042.
Take `COc1ccc2c(c1)CC[C@@H]1[C@@H]2CC[C@]2(C)[C@@H](O)CC[C@@H]12`: the cell viability in the assay on DLD1 [1] was determined as 0.928 ± 0.093; in the assay on HCT116, 0.953 ± 0.15; with SW480 [2] it was 1 ± 0.064. For the same compound, the “TCF/Wnt firefly luciferase reporter signal” value in the assay with DLD1 [3] worked out at 0.885 ± 0.18; in the assay on SW480 [4] it was 0.969 ± 0.16.
On the same counts, the results for `CCCCC1=NC2(CCCC2)C(=O)N1Cc1ccc(-c2ccccc2-c2nnn[nH]2)cc1` are 0.897 ± 0.099, 0.939 ± 0.016, 1 ± 0.083, 1.01 ± 0.048 and 0.811 ± 0.22.
On the same counts, the results for `C[C@]12CC[C@@H]3c4ccc(O)cc4CC[C@H]3[C@@H]1CCC2=O` are 0.894 ± 0.038, 1.05 ± 0.057, 0.995 ± 0.064, 1.15 ± 0.064 and 1.07 ± 0.085.
The like results for `O=c1cccc2ccc(O)c(O)c2c1O` were, in that order, 0.975 ± 0.012, 0.994 ± 0.11, 0.966 ± 0.033, 0.994 ± 0.079 and 1.06 ± 0.042.
Consider `COc1ccc2c(c1)O[C@@H]1COc3cc(OC)c(OC)cc3[C@@H]1C2=O`, for which the results for the cell viability in the assay on DLD1 [1], in the assay with HCT116 and with SW480 [2] were 1.02 ± 0.067, 0.841 ± 0.074 and 0.908 ± 0.037, respectively. The “TCF/Wnt firefly luciferase reporter signal” value is 0.979 ± 0.087 in the assay on DLD1 [3] and 0.777 ± 0.046 with SW480 [4].
With `CC1(C)CC[C@]2(C(=O)O)[C@H](O)C[C@]3(C)C(=CC[C@@H]4[C@@]5(C)CC[C@H](O)C(C)(C)[C@@H]5CC[C@]43C)[C@H]2C1`, the results for the cell viability in the assay on DLD1 [1], with HCT116 and in the assay with SW480 [2] were 0.9085 ± 0.0035, 0.94 ± 0.16 and 0.9525 ± 0.0092, respectively. Also, the figures for the “TCF/Wnt firefly luciferase reporter signal” value with DLD1 [3] and in the assay on SW480 [4] were 0.919 ± 0.033 and 0.999 ± 0.016, respectively.
